Assay results taken from PubChem BioAssay (NCI).
About 83,000 compounds went through this panel and 20% of them were active in at least one assay; those are over-represented in the sample as a whole.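 Interpretation: 100, growth as untreated; towards 0, rising growth inhibition; 0, no net growth; 0 to -100, cell death. Compounds scoring below 10 were considered active.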 Calls of active or inactive are those of the source.

Key:
Test in all cases: NCI-60 one-dose screen, 48 h (100 = growth as untreated, 0 = no growth, -100 = all killed)
Settings in all cases: 10 µM unless noted
SR leukemia = tested on: SR leukemia
RPMI-8226 leukemia = tested on: RPMI-8226 leukemia
OVCAR-8 ovarian = tested on: OVCAR-8 ovarian
OVCAR-5 ovarian = tested on: OVCAR-5 ovarian
OVCAR-4 ovarian = tested on: OVCAR-4 ovarian
IGROV1 ovarian = tested on: IGROV1 ovarian
OVCAR-3 ovarian = tested on: OVCAR-3 ovarian
HS 578T breast = tested on: HS 578T breast
NCI/ADR-RES ovarian = tested on: NCI/ADR-RES ovarian
SK-OV-3 ovarian = tested on: SK-OV-3 ovarian

Measured: growth

COc1cc2c(O)n(CCCn3ccnc3)c3c4cnc5cccc(c(=O)c3c2cc1OC)c54
inactive: SR leukemia 25% | RPMI-8226 leukemia 19.4% | OVCAR-8 ovarian 35.3% | OVCAR-5 ovarian 83.1% | OVCAR-4 ovarian 50.9% | IGROV1 ovarian 46.2% | OVCAR-3 ovarian 44.7% | HS 578T breast 73.8% | NCI/ADR-RES ovarian 98.3%

N#Cc1c(NC(=O)c2ccc(Br)cc2)sc2c1CCCC2
inactive: SR leukemia 50.2% | RPMI-8226 leukemia 33.3% | OVCAR-8 ovarian 64.6% | OVCAR-5 ovarian 55.7% | OVCAR-4 ovarian 69.6% | IGROV1 ovarian 53.7% | OVCAR-3 ovarian 16.8% | HS 578T breast 39.1% | NCI/ADR-RES ovarian 16.6%

Cc1ccc(S(=O)(=O)NN/C(N)=N\S(=O)(=O)c2cc(C)c(Cl)cc2SCc2ccccc2)cc1
inactive: SR leukemia 70.4% | RPMI-8226 leukemia 34.1% | OVCAR-8 ovarian 109% | OVCAR-5 ovarian 89.2% | OVCAR-4 ovarian 89.5% | SK-OV-3 ovarian 102% | OVCAR-3 ovarian 121% | HS 578T breast 70.5% | NCI/ADR-RES ovarian 97.1%

Cc1c(Cl)cccc1NS(=O)(=O)c1ccccc1
inactive: SR leukemia 113% | RPMI-8226 leukemia 123% | OVCAR-8 ovarian 112% | OVCAR-5 ovarian 92% | OVCAR-4 ovarian 73.3% | SK-OV-3 ovarian 105% | IGROV1 ovarian 114% | OVCAR-3 ovarian 100% | HS 578T breast 102% | NCI/ADR-RES ovarian 104%

O=C(/C=C/C12c3ccccc3C(c3ccccc31)C1C(=O)NC(=O)C12)c1ccccc1 (stereo unspecified)
inactive: SR leukemia 20.9% | OVCAR-8 ovarian 27.3% | OVCAR-5 ovarian 26.4% | OVCAR-4 ovarian 39.4% | IGROV1 ovarian 19.8% | HS 578T breast 14.4%
active: RPMI-8226 leukemia 5.51% | OVCAR-3 ovarian 2.7% | NCI/ADR-RES ovarian 5.9%

COc1ccccc1C(=O)NC(=S)Nc1ccc(-c2nc3ccccc3[nH]2)cc1
inactive: SR leukemia 13.6% | RPMI-8226 leukemia 57.1% | OVCAR-8 ovarian 53.1% | OVCAR-5 ovarian 90.5% | IGROV1 ovarian 69% | HS 578T breast 36.5%
active: OVCAR-4 ovarian -60.7% | OVCAR-3 ovarian -36%

O=C(NC(=S)Nc1ccc(-c2nc3ccccc3[nH]2)cc1)c1ccc2ccccc2c1
inactive: OVCAR-8 ovarian 28.8% | OVCAR-5 ovarian 56.5% | IGROV1 ovarian 52.2% | HS 578T breast 11.3% | NCI/ADR-RES ovarian 28.8%
active: SR leukemia 5.49% | RPMI-8226 leukemia -6.21% | OVCAR-4 ovarian -18.7% | OVCAR-3 ovarian -45.2%

COc1cc2ccccc2cc1C(=O)NC(=S)Nc1ccc(-c2nc3ccccc3[nH]2)cc1
inactive: SR leukemia 28.3% | RPMI-8226 leukemia 71.5% | OVCAR-8 ovarian 93.1% | OVCAR-5 ovarian 103% | IGROV1 ovarian 83.2% | OVCAR-3 ovarian 55% | HS 578T breast 30.7% | NCI/ADR-RES ovarian 59.4%
active: OVCAR-4 ovarian -35.9%

COc1ccc(OC)c(Nc2nc3nonc3nc2Nc2cccc(Br)c2)c1
active: RPMI-8226 leukemia 2.67% | OVCAR-5 ovarian 9% | SK-OV-3 ovarian 3.28% | HS 578T breast 7.84% | NCI/ADR-RES ovarian 9.06%
inactive: SR leukemia 19.6% | OVCAR-8 ovarian 10.5% | OVCAR-4 ovarian 12.1% | IGROV1 ovarian 46.1% | OVCAR-3 ovarian 10.1%

Cc1cc(=O)c2cc3nc(-c4cccnc4)oc3c(Br)c2o1
inactive: SR leukemia 70.7% | RPMI-8226 leukemia 90% | OVCAR-8 ovarian 99.9% | OVCAR-5 ovarian 90.1% | OVCAR-4 ovarian 101% | SK-OV-3 ovarian 195% | OVCAR-3 ovarian 123% | HS 578T breast 116% | NCI/ADR-RES ovarian 83.9%

CNCCNc1nc2ccccc2c2c(=O)c3cc(F)ccc3oc12
inactive: SR leukemia 22.7% | RPMI-8226 leukemia 47.8% | OVCAR-8 ovarian 47% | OVCAR-5 ovarian 80.4% | OVCAR-4 ovarian 54.8% | IGROV1 ovarian 49.6% | OVCAR-3 ovarian 69.3% | HS 578T breast 70.6% | NCI/ADR-RES ovarian 47.8%

O=C(c1ccccc1)c1ccc(N2C(=O)C3C4c5ccccc5C(/C=C/C(=O)c5ccccn5)(c5ccccc54)C3C2=O)cc1 (stereo unspecified)
active: RPMI-8226 leukemia 3.95% | IGROV1 ovarian -19.8% | OVCAR-3 ovarian -54.1% | HS 578T breast 9.77%
inactive: SR leukemia 13.7% | OVCAR-8 ovarian 26.4% | OVCAR-5 ovarian 29.9% | OVCAR-4 ovarian 32.4% | NCI/ADR-RES ovarian 20.5%

O=C(CCl)N1c2cccc3cccc(c23)N(C(=O)CCl)C1c1cn(-c2ccccc2)nc1-c1cccc([N+](=O)[O-])c1
inactive: SR leukemia 17.8% | OVCAR-8 ovarian 79.3% | OVCAR-5 ovarian 108% | OVCAR-4 ovarian 96% | IGROV1 ovarian 79.5% | OVCAR-3 ovarian 61.6% | HS 578T breast 98.6% | NCI/ADR-RES ovarian 94.6%
active: RPMI-8226 leukemia -6.92%

CC1(C)CC(=O)c2c(ccc(C(=O)C[C@H](N)CO)c2N)O1
active: OVCAR-3 ovarian 7.02%
inactive: SR leukemia 16.7% | RPMI-8226 leukemia 13% | OVCAR-8 ovarian 32.4% | OVCAR-5 ovarian 64.2% | OVCAR-4 ovarian 69.8% | IGROV1 ovarian 34.7% | HS 578T breast 82.4% | NCI/ADR-RES ovarian 70.5%

Cc1ccc(S(=O)(=O)N(CC[C@@H]2C[C@H]2c2cc3ccccc3o2)C(=O)NC2CCCCC2)cc1
inactive: SR leukemia 100% | RPMI-8226 leukemia 107% | OVCAR-8 ovarian 98.8% | OVCAR-5 ovarian 95.7% | OVCAR-4 ovarian 93% | IGROV1 ovarian 95.8% | OVCAR-3 ovarian 104% | HS 578T breast 89.8% | NCI/ADR-RES ovarian 86.9%

NS(=O)(=O)c1cnccc1-n1ccc(=O)c(S(N)(=O)=O)c1
inactive: SR leukemia 86.5% | RPMI-8226 leukemia 60.4% | OVCAR-8 ovarian 100% | OVCAR-5 ovarian 89.7% | OVCAR-4 ovarian 95.2% | SK-OV-3 ovarian 81.1% | OVCAR-3 ovarian 93.3% | HS 578T breast 64% | NCI/ADR-RES ovarian 98.5%

COc1cc(CNC(=O)/C=C/C=C/c2ccc3c(c2)OCO3)ccc1OCc1cn(-c2ccc(Cl)c(Cl)c2)nn1
inactive: SR leukemia 24.8% | RPMI-8226 leukemia 20.9% | OVCAR-8 ovarian 11.3% | NCI/ADR-RES ovarian 15.9%
active: OVCAR-5 ovarian -19.8% | OVCAR-4 ovarian -62.7% | IGROV1 ovarian 6.63% | OVCAR-3 ovarian -62.8% | HS 578T breast 7.23%

COc1ccc2c(c1)/C(=C\c1sc(=S)[nH]c1O)C(C(=O)O)=N2
inactive: SR leukemia 110% | RPMI-8226 leukemia 101% | OVCAR-8 ovarian 99% | OVCAR-5 ovarian 101% | OVCAR-4 ovarian 101% | IGROV1 ovarian 107% | OVCAR-3 ovarian 98.8% | HS 578T breast 94% | NCI/ADR-RES ovarian 102%

COc1cccc(-c2cnco2)c1OCc1c(C)c(COc2c(OC)cccc2-c2cnco2)c(C)c(COc2c(OC)cccc2-c2cnco2)c1C
active: OVCAR-4 ovarian 7.51%
inactive: SR leukemia 64.2% | RPMI-8226 leukemia 47.4% | OVCAR-8 ovarian 56.7% | OVCAR-5 ovarian 74.9% | IGROV1 ovarian 80.2% | OVCAR-3 ovarian 63.1% | HS 578T breast 30.8%

Cc1cc(C(c2ccccc2)c2ccccc2)ccc1NS(=O)(=O)c1ccccc1
inactive: SR leukemia 74.7% | RPMI-8226 leukemia 71% | OVCAR-8 ovarian 101% | OVCAR-5 ovarian 114% | OVCAR-4 ovarian 98.5% | SK-OV-3 ovarian 109% | IGROV1 ovarian 123% | OVCAR-3 ovarian 108% | HS 578T breast 89.8% | NCI/ADR-RES ovarian 82.8%

CCOc1ccc2nc(-c3cccc(OCC(=O)NC(C)C)c3)nc(Nc3ccc(-c4cn[nH]c4)cc3)c2c1
inactive: OVCAR-5 ovarian 40.8% | SK-OV-3 ovarian 68.4% | IGROV1 ovarian 20.9% | NCI/ADR-RES ovarian 14.3%
active: SR leukemia 0.178% | RPMI-8226 leukemia -18.4% | OVCAR-8 ovarian -22.7% | OVCAR-4 ovarian -60.3% | OVCAR-3 ovarian -3.59% | HS 578T breast -44.5%

CCCN1CCN(c2ccc3nc(-c4ccc5nc(-c6cc(OC)c(OC)c(OC)c6)[nH]c5c4)[nH]c3c2)CC1
inactive: SR leukemia 34.6% | RPMI-8226 leukemia 95.3% | OVCAR-8 ovarian 75.5% | OVCAR-5 ovarian 116% | OVCAR-4 ovarian 89.9% | IGROV1 ovarian 101% | OVCAR-3 ovarian 76.9% | HS 578T breast 54.1% | NCI/ADR-RES ovarian 100%

CCCN1CCN(c2ccc3nc(-c4ccc5nc(-c6ccc(OCC)c(OCC)c6)[nH]c5c4)[nH]c3c2)CC1
active: RPMI-8226 leukemia -18.9% | OVCAR-8 ovarian -11% | OVCAR-5 ovarian -15.2% | OVCAR-4 ovarian -59.9% | IGROV1 ovarian -13.2% | OVCAR-3 ovarian -63.7% | HS 578T breast -37.2%
inactive: SR leukemia 20.9% | NCI/ADR-RES ovarian 79.4%

COc1ccc(NC(=O)c2cccc(-c3cc(=O)c4c(O)c(OC)c(OC)cc4o3)c2)cc1
inactive: SR leukemia 80.8% | RPMI-8226 leukemia 92.5% | OVCAR-8 ovarian 80.6% | OVCAR-5 ovarian 97.5% | OVCAR-4 ovarian 97.5% | IGROV1 ovarian 95.1% | OVCAR-3 ovarian 50.6% | HS 578T breast 56.1% | NCI/ADR-RES ovarian 85.3%

N#Cc1c(N)n2c(nc1=Nc1ccc([N+](=O)[O-])cc1)sc1cc(Cl)ccc12
inactive: SR leukemia 34.7% | RPMI-8226 leukemia 49.7% | OVCAR-8 ovarian 94.5% | OVCAR-5 ovarian 101% | OVCAR-4 ovarian 86.1% | SK-OV-3 ovarian 76.4% | IGROV1 ovarian 82.3% | OVCAR-3 ovarian 108% | HS 578T breast 79% | NCI/ADR-RES ovarian 95.2%

NS(=O)(=O)c1cn(-c2ncnc3nc[nH]c23)ccc1=O
inactive: SR leukemia 132% | RPMI-8226 leukemia 74.7% | OVCAR-8 ovarian 107% | OVCAR-5 ovarian 93.1% | OVCAR-4 ovarian 95.1% | SK-OV-3 ovarian 82.2% | IGROV1 ovarian 97.2% | OVCAR-3 ovarian 103% | HS 578T breast 102% | NCI/ADR-RES ovarian 105%

COc1cc(/C=C/c2nc(Nc3ccc(S(=O)(=O)Nc4cc(C)on4)cc3)c3ccccc3n2)ccc1O
inactive: SR leukemia 19.4% | RPMI-8226 leukemia 72.9% | OVCAR-8 ovarian 73.5% | OVCAR-5 ovarian 88.7% | OVCAR-4 ovarian 91% | SK-OV-3 ovarian 86% | IGROV1 ovarian 59.5% | OVCAR-3 ovarian 65.2% | HS 578T breast 78.5% | NCI/ADR-RES ovarian 51%

O=C(/C=C/C12c3ccccc3C(c3ccccc31)C1C(=O)N(c3ccccc3)C(=O)C12)c1ccccc1 (stereo unspecified)
inactive: SR leukemia 14.2% | OVCAR-8 ovarian 27.4% | OVCAR-4 ovarian 34.1% | HS 578T breast 20.7% | NCI/ADR-RES ovarian 14.2%
active: RPMI-8226 leukemia 1% | OVCAR-5 ovarian -12.7% | IGROV1 ovarian -24.5% | OVCAR-3 ovarian -61.9%

COc1cc2c(c(OC)c1OC)C(=O)/C(=C/c1cc(C)c(O)c(C)c1)S2
inactive: SR leukemia 33.8% | RPMI-8226 leukemia 21.8% | OVCAR-8 ovarian 41.5% | OVCAR-5 ovarian 65.2% | OVCAR-4 ovarian 51.8% | IGROV1 ovarian 45.7% | HS 578T breast 29.4% | NCI/ADR-RES ovarian 14.1%
active: OVCAR-3 ovarian 8.16%
